FBW7 activator: activators of human E3 ligase FBW7 | Q969H0 | AlphaScreen FBW7–phospho-cyclin E peptide binding, activator screen | normalized activity (activation), % at 26.1 µM | hit rate 0.13% among 650,000 | AID 1259310; in the data active = normalized activity above about 1.9%;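 also: purified mutant Fbw7 with reduced substrate affinity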
TEAD-YAP inh: TEAD-YAP interaction inhibition; HEK-TIYL cells, TEAD-Gal4/YAP UAS-luciferase luminescence; inhibition, % at 9.12 µM; hit rate 1.4% among 640,000; in the data active = inhibition above about 32%
MITF inh: human MITF inhibition, primary screen; inhibition, % at 2.6 µM; hit rate 0.91% among 650,000; O75030; AlphaScreen MITF homodimerization, bead proximity signal; in the data active = inhibition above about 50%
Target sequence (O75030 whole entry, looked up): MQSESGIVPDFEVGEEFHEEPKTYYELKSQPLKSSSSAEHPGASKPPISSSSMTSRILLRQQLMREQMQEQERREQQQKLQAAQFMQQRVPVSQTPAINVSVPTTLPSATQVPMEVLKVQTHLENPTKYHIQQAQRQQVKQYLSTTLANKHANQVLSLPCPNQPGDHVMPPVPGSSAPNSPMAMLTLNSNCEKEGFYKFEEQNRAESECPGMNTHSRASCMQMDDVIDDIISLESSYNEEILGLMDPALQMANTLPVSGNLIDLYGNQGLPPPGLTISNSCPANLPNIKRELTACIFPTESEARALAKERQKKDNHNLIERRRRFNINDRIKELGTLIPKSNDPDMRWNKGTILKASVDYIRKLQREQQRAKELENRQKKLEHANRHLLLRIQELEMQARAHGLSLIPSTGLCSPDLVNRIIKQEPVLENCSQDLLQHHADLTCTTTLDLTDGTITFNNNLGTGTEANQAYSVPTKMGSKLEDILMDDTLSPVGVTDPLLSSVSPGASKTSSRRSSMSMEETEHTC
GPR151 ag: human GPR151 activation; hit rate 1% among 650,000; activation, % at 11.2 µM; AID 1508602; PathHunter beta-arrestin GPR151 cells, luminescence; in the data active = activation above about 4.9%
Large screens that a line does not name were inactive. In the library only some 3.4% were active in any assay of this set; here they are far more common.

COc1ccc(OC)c(S(=O)(=O)n2cnc3cc([N+](=O)[O-])ccc32)c1	none
O=c1oc2c(Br)cc(Br)c(O)c2s1	none
CCOc1ccc(OCC(=O)Nc2nccs2)cc1	TEAD-YAP inh 79.4
COc1ccc(CN2CCN(S(=O)(=O)c3ccc(NC(C)=O)cc3)CC2)cc1OCc1ccccc1	TEAD-YAP inh 35.4
Cn1c(C(=O)NCCc2ccccc2)cc2sccc21	TEAD-YAP inh 41
COc1cc(C(=O)NN=C2CCC(c3ccccc3)CC2)cc(OC)c1OC (centres undefined)	TEAD-YAP inh 61
Cc1cccc(C(=O)Oc2coc(CSc3nccn3C)cc2=O)c1	none
COCC1CCN(Cc2c(C(=O)N(C)CCc3ccccc3)nc3c(C)cccn23)CC1	none
CC(=O)NC1=NN(C(C)=O)C(C)(c2cccc(OC(C)=O)c2)S1 (centres undefined)	TEAD-YAP inh 64
c1ccc(-c2ncn(-c3ccc(Nc4nccc(-c5cncc(N6CCOCC6)c5)n4)cc3)n2)nc1	TEAD-YAP inh 73.0
Oc1c(C(Nc2cccnc2)c2ccsc2)ccc2cccnc12 (centres undefined)	TEAD-YAP inh 49.7
CC(C)CNC(=O)c1ccc2c(c1)CC(c1nc3ncc(-c4ccnc(N)n4)cc3[nH]1)CO2 (centres undefined)	none
COc1ccc([N+](=O)[O-])cc1NC(=O)COc1ccc(Br)cc1C	TEAD-YAP inh 84
CCc1ccccc1OCCNC(C)(C)C	none
Nc1c(C(=O)N2CCOCC2)sc2nc(-c3ccccc3)cc(C(F)(F)F)c12	FBW7 activator 2.8
Nc1ccc2nc(NC(=O)c3ccc(Cl)cc3Cl)sc2c1	TEAD-YAP inh 70
Cc1c(C(=O)NCc2cccnc2)sc2ncnc(N3CCN(c4ccccn4)CC3)c12	TEAD-YAP inh 35
Cc1c(C(=O)N2CCCCC2)sc2ncnc(N3CCN(c4ccccn4)CC3)c12	none
Cc1ccc2nc(C)c(C(=O)NCC(F)(F)F)n2c1	FBW7 activator 1.9
COc1ccc(NC2=C(Cl)C(=O)OC2OC(C)C)cc1 (centres undefined)	none
Cc1ccc2nc(-c3ccccc3)cc(C(=O)N3CCC(C(N)=O)CC3)c2c1	none
COc1ccc(/C=C2\C(=O)ON=C2C)cc1O	MITF inh 52
O=C(Nc1nnc(Cc2ccccc2F)s1)c1ccc(F)cc1	none
CCOC(=O)N1CCN(c2nnnn2-c2ccccc2)CC1	none
N#C/C(=C/c1ccccc1O)C(=O)Nc1ccc(O)cc1	TEAD-YAP inh 70.5
Nc1ccc(C(=O)Nc2ccc(O)cc2)cc1	none
CCn1c(SCC(=O)Nc2ccc(C)c(Cl)c2)nc2c1c(=O)n(C)c(=O)n2C	FBW7 activator 1.9
O=C(NCC1CCCO1)c1ccc(CN2CCC(O)(c3ccc(Cl)cc3)CC2)[nH]c1=O (centres undefined)	none
CSc1nnc(C(C)(C)C)c(=O)n1/N=C/c1ccccc1[N+](=O)[O-]	none
COc1ccc(Cc2nnc(Nc3cccc(OC)c3)[nH]c2=O)cc1	TEAD-YAP inh 57.4
O=C1CN(S(=O)(=O)c2ccc(Br)cc2)c2ccccc2N1	none
CCc1ccccc1NC(=O)c1ccc(NCc2ccc(C)cc2)c([N+](=O)[O-])c1	TEAD-YAP inh 57
OCCN1CCN(CCCN2c3ccccc3Sc3ccc(Cl)cc32)CC1	none
Cc1cc(OCC(=O)Nc2nccs2)ccc1C(C)C	TEAD-YAP inh 61.1
CC1=Nc2ccccc2/C1=C/c1sc(=N)n(-c2nccs2)c1O	TEAD-YAP inh 32
CC(Oc1ccccc1F)C(=O)Nc1cccc(-c2ccc(N3CCOCC3)nn2)c1 (centres undefined)	TEAD-YAP inh 42
NC(=O)c1ccc(-c2nc(NC3CC3)c3ncn(-c4ccccc4)c3n2)cc1	TEAD-YAP inh 36
CCOC(=O)C1=C(C)N=c2s/c(=C\c3ccc(-c4ccc(Cl)cc4Cl)o3)c(=O)n2C1c1ccc(C)cc1 (centres undefined)	none
Nc1ccc(C(=O)N/N=C2\CCCc3ccccc32)cc1	none
O=[N+]([O-])c1ccc(Cc2nnc(-c3ccc(F)cc3)o2)cc1	none
CCCn1c(N)c(Br)c(=O)n(C)c1=O	none
COc1cc(C(=O)Nc2ccc(I)cc2)cc(OC)c1OC	TEAD-YAP inh 35
CN(C)CCCN(C(=O)c1ccc2c(c1)OCCO2)c1nc2c(F)cc(F)cc2s1	none
COc1cc(OC)cc(C(=O)Nn2c(-c3cccc(C)c3)nc3ccccc3c2=O)c1	FBW7 activator 1.9
CCOc1nsnc1N1CCOCC1	none
Cc1sc2nc(SCC(=O)c3ccc(Cl)cc3)[nH]c(=O)c2c1C	none
O=C(NN1C(=O)/C(=C/c2ccc(O)cc2)SC1=S)c1cccc(O)c1	none
